Screens from PubChem.
DT40 TDP1 no CPT – qHTS for Inhibitors of human tyrosyl-DNA phosphodiesterase 1 (TDP1): qHTS in cells in absence of CPT. 420,000 tested, 15% active. Potency, µM (doses to about 46.2 µM), for the others: top-dose activity change, negative = growth inhibition, usual class: inhibitors. DT40 Tdp1-/- hTDP1 cells, no CPT, ATP luminescence, 48 h. AID 686978, 2013; also: potency is read from the fitted curve at half-maximal effect; % is scaled to controls: 0 for no effect and ±100 for the full control effect; nearly all actives have a fitted effect of over 55% in size
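Luminescent ATP content (CellTiter-Glo) served as the growth readout. Knockout chicken DT40 cells expressing human TDP1 were exposed to compounds without camptothecin for a minimum 48 hr at 37 °C.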
IL1B secr inh – inhibitors of inflammasome signaling (IL-1 beta secretion); THP-1 LPS/ATP IL-1B secretion, AlphaLISA, 16 h; hits give low values; activity change, % at 57.5 µM; 360,000 tested, 4.7% active; in the data active = activity change below about -50%; inconclusive = mostly about -30% to -49%; also: % is scaled to controls: 0 for no effect and ±100 for the full control effect
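Secreted IL-1B measured by AlphaLISA bead assay after 16 h compound exposure of THP-1 cells; compounds (final up to 57.5 uM) added 1 h before LPS (250 ng/mL) and ATP (1.25 mM) stimulation; lower signal means less secretion.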
DT40 TDP1 CPT – DT40-hTDP1 cell growth loss with CPT. chicken DT40 Tdp1-/-;hTDP1 cells + 20 nM CPT, ATP luminescence, 48 h. Potency, µM (top dose mostly 46.2 µM), for inactives: at the top dose activity change, negative = growth inhibition, most hits filed as inhibitors. 420,000 tested, 12% active. AID 686979; also: potency is read from the fitted curve at half-maximal effect; % is scaled to controls: 0 for no effect and ±100 for the full control effect; nearly all actives have a fitted effect of over 55% in size
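Chicken DT40 Tdp1-/- cells stably complemented with human TDP1 were seeded at 400 cells/well in medium containing 20 nM camptothecin, exposed to pin-transferred compounds, and grown at 37 °C for at least 48 hr. Viability was read as ATP luminescence.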
TDP1 inh – blocks human tyrosyl-DNA phosphodiesterase 1; recombinant TDP1, AlphaScreen DNA substrate cleavage; Potency, µM (highest dose often 130 µM), inactives show at the top dose activity change, negative = inhibition, actives largely listed as inhibitors; 350,000 tested, 0.28% active; AID 485290; also: potency is read from the fitted curve at half-maximal effect; % is scaled to controls: 0 for no effect and ±100 for the full control effect; nearly all actives have a fitted effect of over 40% in size
Target sequence (Q9NUW8 whole entry, looked up): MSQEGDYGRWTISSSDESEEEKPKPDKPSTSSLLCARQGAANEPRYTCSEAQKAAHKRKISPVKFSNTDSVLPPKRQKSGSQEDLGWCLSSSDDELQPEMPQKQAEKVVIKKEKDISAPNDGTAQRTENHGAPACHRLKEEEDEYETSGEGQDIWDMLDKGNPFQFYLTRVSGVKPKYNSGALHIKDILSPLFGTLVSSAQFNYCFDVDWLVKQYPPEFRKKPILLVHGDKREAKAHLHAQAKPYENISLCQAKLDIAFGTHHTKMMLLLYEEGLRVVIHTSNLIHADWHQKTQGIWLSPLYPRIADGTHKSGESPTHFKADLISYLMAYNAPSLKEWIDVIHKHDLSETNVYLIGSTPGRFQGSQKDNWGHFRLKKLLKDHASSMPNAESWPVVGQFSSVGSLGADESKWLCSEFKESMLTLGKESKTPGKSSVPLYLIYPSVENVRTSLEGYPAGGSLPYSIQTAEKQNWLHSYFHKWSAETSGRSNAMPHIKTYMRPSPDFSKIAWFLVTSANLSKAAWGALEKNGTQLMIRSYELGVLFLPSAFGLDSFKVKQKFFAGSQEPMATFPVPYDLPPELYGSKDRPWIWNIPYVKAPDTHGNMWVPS
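Recombinant E. coli-expressed Tdp1 (1 nM) preincubated with compound 15 min at RT, then 5'-biotin/3'-phosphotyrosine-FITC DNA substrate (15 nM) added for 5 min. AlphaScreen beads (10 ug/ml) added, 10 min RT; tyrosine-FITC cleavage read as signal loss.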
TGFb SMAD3 inh – blocks TGF-b signaling. HepG2 CAGA-GFP TGF-b/SMAD3 reporter, GFP fluorescence, 18 h; TGF-beta stimulated, 500 pg/mL final. Potency, µM (top dose mostly 46.1 µM), for inactives: at the highest dose activity, negative = inhibition, usual class: inhibitors. 410,000 tested, 1.2% active; also: potency is read from the fitted curve at half-maximal effect; % is scaled to controls: 0 for no effect and ±100 for the full control effect; nearly all actives have a fitted effect of over 65% in size
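Inhibition was scored as loss of TGF-beta-induced (500 pg/mL final, 18 hours, 37 degrees C) GFP in HEPG2 cells carrying a CAGA-GFP reporter, in DMEM with 1% FBS. Well GFP was summed per cell; Activity was normalised to unstimulated and stimulated DMSO wells, then concentration-response fitting.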
HepG2 tox – counter-screen for TGF-b inhibitors: cytotoxicity in HepG2 cells | Potency, µM (series often up to 46.1 µM), without a hit: at the top dose activity change, negative = cytotoxicity, usual class: cytotoxic | 410,000 tested, 0.76% active | HepG2 CAGA-GFP viability, ATP luminescence, 18 h; also: potency is read from the fitted curve at half-maximal effect
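HepG2 CAGA-GFP cells (1000/well, DMEM with 1% FBS) received compound, then TGF-beta at 500 pg/mL final, and were incubated 18 hours at 37 degrees C. Viability was read by CellTiter-Glo luminescence. Media-only wells were set as complete cell-killing and DMSO as no toxicity.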
Starred values were filed as active, the others as inactive; ? = inconclusive; . = no result shown. An excerpt weighted towards active compounds, which were near 18% of everything screened. Unless noted, calls follow the shape of the dose curve; as a rule, active = well fitted curve in the direction sought with a large enough effect; inconclusive = small, poorly fitted or top-dose-only effect, or another doubt; inactive = no such curve, though single readings can be large; an effect the other way counts as inactive or inconclusive.

SMILES | DT40 TDP1 no CPT | IL1B secr inh | DT40 TDP1 CPT | TDP1 inh | TGFb SMAD3 inh | HepG2 tox
CCCOc1ccc(N2C(=O)CC(SC(=N)N3N=C(c4ccccc4)CC3c3ccccc3)C2=O)cc1 (stereo unspecified) | 18µM* | 0 | 18µM* | 7% | ? | 8%
CC(=O)OC[C@@H]1CN(Cc2ccccc2)C[C@H](n2cnc3c(NC4CCCC4)ncnc32)O1 | -29% | 6 | ? | . | 19% | 5%
COc1ccc(S(=O)(=O)Nc2ccc3c(c2)C(=O)N([C@H](C)CO)C[C@H](C)[C@@H](CN(C)Cc2ccncc2)OCCCC[C@@H](C)O3)cc1 | ? | -20 | -63% | . | -3% | 4%
COc1ccc(Br)cc1CNC(=O)c1cnc2sc(N3CCC(C)CC3)nn2c1=O | ? | . | ? | 3% | 34% | 1%
CC1CCC(NC(=O)CN2C(=O)C3CC=CCC3C2=O)CC1 (stereo unspecified) | 5.8µM* | -2 | -10% | -2% | 3% | 4%
Cc1ccc(N2CC(NC(=O)/C=C\c3ccc4c(c3)OCO4)CC2=O)cc1C (stereo unspecified) | ? | . | ? | 5% | -21% | -7%
O=C(Cn1c(=O)nc(-c2ccccc2F)c2cc(Cl)ccc21)NCCCc1ccccc1 | ? | . | ? | 4% | ? | -39%
O=C(CC(c1ccccc1)C1CCCCC1=O)c1ccccc1 (stereo unspecified) | 16µM* | 12 | 18µM* | . | 0% | -15%
Fc1cccc2sc(Nc3nnc(-c4ccco4)o3)nc12 | 23µM* | 30 | ? | -3% | ? | -11%
CCN1CC=C2C(C#N)=C(N)C(C#N)(C#N)C(c3cc(Cl)ccc3Cl)C2C1 (stereo unspecified) | 23µM* | -8 | 18µM* | 3% | 0% | -54%
COc1ccc(S(=O)(=O)N(C)CC(=O)NCCCn2ccnc2)cc1Cl | -21% | 28 | -12% | . | 33% | 7%
Cc1nc(-c2cccnc2)sc1C(=O)Nc1cccc(C(F)(F)F)c1 | 18µM* | 10 | ? | 2% | 17% | -31%
COc1cc(-c2cnc3c(NC(C)=O)cc(-c4cccc(C(=O)NCCO)c4)cn23)cc(OC)c1OC | 10µM* | 83 | 16µM* | . | -8% | -2%
Cc1ccc(-n2cc(CN3CCN(C(=O)c4ncn[nH]4)CC3)c(-c3ccc(F)cc3)n2)cc1 | 23µM* | -59* | ? | 12% | ? | -30%
COCCn1c(=O)cnc2cnc(Oc3ccccc3)nc21 | -20% | . | ? | . | . | .
